The whole screen tested about 5,500 compounds, of which about 2,000 (36%) were called active. About 18% were inconclusive and are not listed. The list shows a part of the results. A number with no mark means an inactive call. Rule as the data show it: active = normalized growth mostly below about 0.91 (no sharp cut-off); inconclusive = no clear call, values can overlap the other calls; inactive = mostly above about 0.92.

Here are results for three compounds from PubChem BioAssay AID1159580 (chemical genetic matrix, 2015).

A short description of the assay: chemical genetic growth profiling, strain panel (AID 1159580).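 Also: tested at 20 µM; growth read once vehicle control cultures reached saturation at 30 °C; 1 = growth at the plate median or of vehicle wells; lower values mean less growth of the strain.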 The following applies: S. cerevisiae deletion strains, growth OD.
Setting [1] is: locus YAL040C, strain CLN3, active compounds read low.
The mark [2] stands for this setting: locus YCL061C, strain MRC1 (second series), active compounds read low.
Where [3] appears, read: locus YDR363W, strain ESC2, active compounds read low.
Setting [4] is: locus YER002W, strain NOP16, active compounds read low.
The mark [5] stands for this setting: locus YGR229C, strain SMI1, active compounds read low.
[6] abbreviates: locus YMR263W, strain SAP30, active compounds read low.
[7] abbreviates: locus YMR307W, strain GAS1, active compounds read low.
Where [8] appears, read: locus YNL128W, strain TEP1, active compounds read low.
Where [9] appears, read: locus YNL153C, strain GIM3, active compounds read low.
Setting [10] is: locus YNL175C, strain NOP13, active compounds read low.
Where [11] appears, read: locus YNL197C, strain WHI3, active compounds read low.
The mark [12] stands for this setting: locus YNL224C, strain SQS1, active compounds read low.
The mark [13] stands for this setting: locus YNL322C, strain KRE1, active compounds read low.
Where [14] appears, read: locus YOR083W, strain WHI5 (second series), active compounds read low.
Where [15] appears, read: locus YPL055C, strain LGE1, active compounds read low.
Where [16] appears, read: locus YPL241C, strain CIN2, active compounds read low.

As to `C[C@@H](NCCc1ccc(O)cc1)[C@@H](O)c1ccc(O)cc1`, the normalized growth was 0.986 under setting [1]; 0.989 under setting [2]; 1.01 (locus YDR150W, strain NUM1, active compounds read low); 0.991 under setting [3]; 0.992 under setting [4]; 0.99 under setting [5]. In addition, the normalized growth (locus YJR075W, strain HOC1, active compounds read low) is 0.993; the normalized growth under setting [6] is 0.986; the normalized growth under setting [7] is 1.02; the normalized growth under setting [8] is 0.994; the normalized growth under setting [9] is 1.03; the normalized growth under setting [10] was 0.999. The normalized growth runs as follows: under setting [11], 0.992; under setting [12], 0.991; under setting [13], 0.974; under setting [14], 1; under setting [15], 0.995.
Turning to `CCCN(CCC)CCc1ccc(O)c(O)c1`, the normalized growth was 1.03 under setting [1]; 1 under setting [2]; 1.04 under setting [3]; 1.01 under setting [4]; 0.992 (locus YGR078C, strain PAC10, active compounds read low); 0.995 under setting [6]. Also, the normalized growth under setting [9] was 1; the normalized growth under setting [10] was 0.997; the normalized growth under setting [11] is 1; the normalized growth under setting [12] was 0.994; the normalized growth under setting [13] was 1.02; the normalized growth under setting [14] was 1.01. For the same compound, the normalized growth under setting [16] is 1.
For `CC(CCc1ccc(O)cc1)NCCc1ccc(O)c(O)c1` (stereo not given), the normalized growth by setting is: under setting [1], 1.01; under setting [2], 0.812 (active); under setting [3], 0.969; under setting [4], 0.993; under setting [5], 0.708 (active); under setting [6], 1.01. For the same compound, the normalized growth was 0.947 under setting [7]; 1.01 under setting [8]; 0.944 under setting [9]; 1.01 under setting [10]; 1.03 under setting [11]; 1.02 under setting [12]. Moreover, the normalized growth is, setting by setting: under setting [14], 0.98; under setting [15], 0.756 (active); under setting [16], 0.927 (active).
